Measurements: publication PMC5540273 (PLoS ONE, 2017)

Tests used:
Settings in all cases: concentration: 1 μM,replicates: in singlicate; n = 1
ADCK4 = test system: ADCK4
AKT1 = test system: AKT1
AKT2 = test system: AKT2
AKT3 = test system: AKT3
ALK = test system: ALK
AMPK-alpha1 = test system: T1, AMPK-alpha1
T1 construct: gene PRKAA1

AMPK-alpha2 = test system: T2, AMPK-alpha2
T2 construct: gene PRKAA2

ANKK1 = test system: ANKK1
ARK5 = test system: T3, ARK5
T3 construct: gene NUAK1

ASK1 = test system: T4, ASK1
T4 construct: gene MAP3K5

ASK2 = test system: T5, ASK2
T5 construct: gene MAP3K6

AURKA = test system: AURKA
AURKB = test system: AURKB
AURKC = test system: AURKC
AXL = test system: AXL
BIKE = test system: T6, BIKE
T6 construct: gene BMP2K

BLK = test system: BLK
BMPR1A = test system: BMPR1A
BMPR1B = test system: BMPR1B
BMPR2 = test system: BMPR2
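Note: KINOMEscan kinase panel screen.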

Structure (SMILES)	%Inh (ADCK4) [%]	%Inh (AKT1) [%]	%Inh (AKT2) [%]	%Inh (AKT3) [%]	%Inh (ALK) [%]	%Inh (AMPK-alpha1) [%]	%Inh (AMPK-alpha2) [%]	%Inh (ANKK1) [%]	%Inh (ARK5) [%]	%Inh (ASK1) [%]	%Inh (ASK2) [%]	%Inh (AURKA) [%]	%Inh (AURKB) [%]	%Inh (AURKC) [%]	%Inh (AXL) [%]	%Inh (BIKE) [%]	%Inh (BLK) [%]	%Inh (BMPR1A) [%]	%Inh (BMPR1B) [%]	%Inh (BMPR2) [%]
CSc1nccc(-c2c(-c3ccc(F)cc3)ncn2CCCN2CCOCC2)n1.Cl [SB-217146]	25	14	0	0	0	0	0	1	0	0	0	7	35	0	0	0	0	0	4	39
CS(=O)c1ccc(-c2coc3ccc(-c4n[nH]c(=O)o4)cc23)cc1 (centres unmarked)	12	0	0	26	13	100	5	36	10	0	23	13	26	0	3	17	4	10	32	9
CN(c1ccc2c(c1)nc(NCc1ccc(F)cc1)n2C)c1ccnc(Nc2ccc(CS(C)(=O)=O)cc2)n1.Cl [GW813244]	21	8	0	1	0	11	5	0	4	37	0	77	70	67	68	33	57	16	0	10
C[C@@H]1CNc2c(sc3ccc4nc(-c5ccc(O)cc5)ccc4c23)C(=O)N1	10	0	0	0	16	30	0	0	0	91	0	42	24	0	87	0	0	27	0	7
CN(c1cccc(CNc2nc(Nc3ccc4c(c3)CC(=O)N4)ncc2C(F)(F)F)c1)S(C)(=O)=O	29	0	0	0	41	26	5	0	99.3	0	0	93.8	99.4	88	64	95	0	0	0	39
O=C(Nc1ccc(Oc2ccc3nc(NC(=O)C4CC4)cn3n2)c(F)c1)c1cccn(-c2ccccc2)c1=O	0	18	13	30	0	0	3	0	0	3	0	0	4	42	90.4	25	90.3	12	0	0
CC(C(=O)NC1CCN(c2ccnc(Nc3ccc(F)cc3)n2)C1)c1ccc(Cl)cc1 (centres unmarked) [GSK1379713]	13	0	0	0	5	10	0	4	0	0	0	0	36	47	11	16	32	0	0	0
Cc1ccn2nc(-c3ccc(F)cc3)c(-c3ccncc3)c2c1.Cl [GW457859]	59	0	0	0	1	5	0	5	5	0	0	10	0	8	3	17	26	0	0	3
Cl.c1ccc(Oc2ccc(Nc3ccnc4cc(-c5ccc(CN6CCNCC6)o5)ccc34)cc2)nc1 [GW567142]	18	0	0	0	15	0	0	0	12	0	0	20	77	27	0	0	86	0	0	2
FC(F)(F)c1cc(Br)cc(Nc2nccc(-c3cnn4ncccc34)n2)c1 [GW810578]	27	6	6	20	0	24	16	27	40	0	25	9	16	16	3	29	0	8	7	0
Cl.Cl.NC[C@H](CC1CCCCC1)NC(=O)c1ccc(-c2ccnc3[nH]ccc23)s1 [GSK1581428]	2	94.1	93.4	98.1	37	77	72	0	89	0	26	93.8	96.8	73	96.3	99.1	0	8	23	1
O=c1[nH]cc(-c2ccc(O)cc2)c2sc(-c3ccncc3)cc12 [GSK1033723]	16	0	16	97.2	0	0	13	10	13	0	0	16	8	8	96.1	19	0	0	0	39
O=C(Nc1cccc(C(F)(F)F)c1)c1cccc(Oc2ccc3nccn3n2)c1	0	0	17	1	0	8	84	0	0	5	21	5	9	6	31	15	6	0	12	21
Nc1nccc(-c2ccc3c(N)n[nH]c3c2)n1 [GSK1034945]	33	0	10	0	20	0	0	31	0	0	0	0	0	51	0	94.4	25	12	87	0
CS(=O)(=O)Nc1ccc(-c2ccnc3[nH]ccc23)cc1 [GSK993273]	22	0	21	0	18	94.4	0	27	0	44	21	39	48	76	76	97.5	0	1	3	43
COC(=O)c1cccc(NC(=O)NC2CCN(c3ccnc(NCc4ccc(F)cc4)n3)CC2)c1 [GSK1379860]	18	0	0	0	30	0	0	0	10	0	4	0	0	13	9	13	24	0	0	9
COc1cccc(C2=C(Nc3cccc(Cl)c3)C(=O)NC2=O)c1 [SB-341556]	0	0	0	0	32	0	0	0	0	5	22	0	15	3	12	34	72	0	0	0
CCNCC(Cc1ccccc1)NC(=O)c1cc(Br)c(-c2ccnc3[nH]ccc23)s1.Cl.Cl (centres unmarked) [GSK1383280]	89	93.7	81	88	42	49	45	8	60	0	0	96.2	93.6	86	63	79	0	0	0	0
CS(=O)(=O)c1cccc(CNc2nc(Nc3ccc4c(c3)[C@@H]3C[C@@H]4CNC3=O)ncc2C(F)(F)F)c1	0	0	0	0	0	37	28	22	94.6	0	0	99.4	95.7	73	93.2	96.2	30	0	0	0

Structure (SMILES)	%Inh (ADCK4) [%]	%Inh (AKT1) [%]	%Inh (AKT2) [%]	%Inh (AKT3) [%]	%Inh (ALK) [%]	%Inh (AMPK-alpha1) [%]	%Inh (AMPK-alpha2) [%]	%Inh (ANKK1) [%]	%Inh (ARK5) [%]	%Inh (ASK1) [%]	%Inh (ASK2) [%]	%Inh (AURKA) [%]	%Inh (AURKB) [%]	%Inh (AURKC) [%]	%Inh (AXL) [%]	%Inh (BIKE) [%]	%Inh (BLK) [%]	%Inh (BMPR1A) [%]	%Inh (BMPR1B) [%]	%Inh (BMPR2) [%]
Cn1ccc2ncnc(Oc3ccc(NC(=O)Nc4cnn(C(C)(C)C)c4)c(Cl)c3)c21	0	0	8	13	0	19	20	0	19	2	9	23	44	52	76	19	32	17	6	9
Cc1n[nH]c2cc(Nc3ccnc(Nc4cccc(CN5CCOCC5)c4)n3)ccc12 [GW682569]	97.1	0	0	0	16	0	0	17	0	0	0	98.9	55	93.5	35	98.1	0	0	87	6
O=C(NOCC1CC1)c1cc(Br)c(F)c(F)c1Nc1ccc(I)cc1Cl	0	0	0	0	0	4	0	0	12	0	0	0	1	0	2	0	0	0	0	0
CCOC(=O)N1CCC(n2cnc(-c3ccc(F)cc3)c2-c2ccnc(N)n2)CC1 [SB-219952]	20	7	0	24	0	99.8	4	0	0	0	0	19	37	19	19	4	1	10	0	22
Cn1ccc2ncnc(Oc3ccc(NC(=O)Nc4ccnc(C(F)(F)F)c4)c(Cl)c3)c21	4	7	0	0	0	0	0	0	2	0	0	18	34	0	12	0	0	0	6	0
Cc1ccc(C(=O)Nc2ccc(Oc3ccc4nc(NC(=O)C5CC5)cn4c3)c(F)c2)c(=O)n1-c1ccccc1	27	0	0	7	8	5	0	0	0	0	0	0	82	48	84	4	99.3	0	0	0
CC(C)c1nc(-c2cccc(NS(=O)(=O)c3ccccc3)c2)c(-c2ccnc(Nc3ccc4c(c3)CN(C)CC4)n2)s1 [GSK1649598]	97.4	0	4	0	0	82	94.5	42	6	0	4	23	52	55	68	0	99.6	81	99.9	9
Cc1ccc(Nc2ccnc(Nc3ccc4c(c3)CS(=O)(=O)C4)n2)cc1O.Cl [GW579362]	100	0	0	0	51	10	17	44	25	0	3	100	85	97.9	86	99.8	99.5	85	99.8	62
CN(c1ccccc1CNc1nc(Nc2ccc3c(c2)CC(=O)N3)ncc1C(F)(F)F)S(C)(=O)=O	0	0	0	0	92.4	74	70	0	92.1	0	0	97.2	98.7	84	92.4	56	64	12	0	0
Cc1cccc2c(-c3ccncc3)c(-c3ccc(F)cc3)nn12.Cl [GW461487]	28	0	2	0	7	17	0	24	11	1	0	7	0	0	0	3	22	0	0	0
COc1cc2c(Nc3ccc(NC(=O)c4ccccc4)cc3)ncnc2cc1OCCCN1CCOCC1 [GSK301329]	0	0	0	0	9	0	0	17	28	0	20	94.5	95.6	70	55	28	96.7	0	0	0
C[C@@H]1CCN(C(=O)N2CCCC2)C[C@@H]1N(C)c1ncnc2[nH]ccc12	0	0	3	0	0	66	77	0	16	0	0	57	31	6	7	25	0	0	13	20
C[C@@H](Oc1cc(-n2cnc3cc(-c4ccncc4)ccc32)sc1C(N)=O)c1ccccc1Cl [GSK479719]	9	0	6	0	31	5	17	0	75	4	8	0	48	100	89	98.6	0	0	0	0
Cn1ccc2ncnc(Oc3ccc(NC(=O)Nc4cccc(C(F)(F)F)c4)c(Cl)c3)c21	6	0	0	0	0	15	0	0	3	5	0	0	51	29	75	0	6	15	0	0
CCCC(=O)Nc1n[nH]c2ncccc12 [SB-601436]	0	0	0	2	0	0	0	13	0	0	0	0	18	0	18	9	19	0	0	17
COc1cc2ncn(-c3cc(OCC4CCCCC4)c(C(N)=O)s3)c2cc1OC [GSK204559]	11	0	0	0	22	0	27	14	0	14	8	0	13	60	0	90	33	0	0	5
N#Cc1cccc(C(=O)NC2CCN(c3ccnc(Nc4ccc(F)cc4)n3)C2)c1 (centres unmarked) [GSK1379708]	20	0	0	0	26	16	0	0	0	0	0	0	0	33	20	22	32	0	0	0
CN1CCN(CCNc2nc3cc(Oc4ccc(NC(=O)Nc5cc(C(F)(F)F)ccc5F)cc4)ccc3[nH]2)CC1.Cl.Cl [GW768504]	22	4	0	0	0	9	11	0	29	0	0	9	22	13	82	0	14	12	0	0
